Laboratory results reported in PubChem BioAssay AID652104 (National Center for Advancing Translational Sciences (NCATS), 2013).
In all, about 410,000 compounds went through this assay and about 7,200 (1.8%) were called active. About 7% were inconclusive and are not listed. Only a selection was taken, and actives are over-represented in it overall. Unmarked numbers belong to inactive results. Calls come from the whole dose curve; as a rule, active = well fitted activation curve with a large enough effect; inconclusive = small, poorly fitted or top-dose-only effect, or another doubt; inactive = no such curve, though single readings can be large or run the other way.

Assay: qHTS of TDP-43 Inhibitors; note: nearly all actives have a fitted effect of over 50% in size; for growth rescue (activation): % of control where 0% means no effect
Details: TDP-43 expressing yeast growth rescue, BacTiter-Glo, 24 h; series mostly up to 46.1 µM; growth rescue (activation): at the top concentration
Procedure, shortened: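 Luminescence from BacTiter-Glo reports growth of TDP-43-expressing yeast after 24 hr at 30 deg C with compound. Cells were raffinose-pregrown to mid-log, then seeded in galactose medium at OD600=0.02.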
Potency is the fitted concentration of half-maximal effect.

Row | Compound | growth rescue (activation) | Potency
1 | COc1cccc(CNC(=O)CSc2c3c(nc4cc(Cl)ccc24)CCCC3)c1 | 0% | –
2 | CCc1nnc(SCc2nc(-c3cccc(C)c3)oc2C)c2cc3sc(C)cc3n12 | 9.11% | –
3 | COc1cc(OC)c(OC)cc1/C=C/c1nc2ccccc2c(=O)n1-c1ccc(Br)c(C)c1 | – | 22.4 µM (active)
4 | CCOc1ccccc1NC(=O)CN1CCN(S(=O)(=O)c2ccc(Br)cc2)CC1 | 0% [at 9.22 µM] | –
5 | Cc1cc(C)cc(OCC(=O)Nc2nc(-c3ccc(F)cc3)ns2)c1 | 6.88% | –
6 | COc1cccc(Cn2c(CNS(=O)(=O)c3ccc(Cl)s3)nc3cccnc32)c1 | 18.7% | –
7 | CCNC(=O)N1CCN(S(=O)(=O)c2ccc3c(c2)OCCCO3)CC1 | 17.1% | –
8 | CC1CCc2c(nc3ncnn3c2Nc2ccc(OC(F)(F)F)cc2)C1 (centres undefined) | -0.0857% | –
9 | Cc1ccc(-c2ccc(CN3C(C)C(=O)N(Cc4cn(CCC5OCCCO5)nn4)CCS3(=O)=O)cc2)cc1 (centres undefined) | 4.45% | –
10 | COc1cc(Nc2nc(-c3ccc(OC)c(OC)c3)nc3ccccc23)cc(OC)c1 | 18.5% | –
11 | CCN(CCCNC(=O)Cn1ncc2c([nH]c3ccccc32)c1=O)c1cccc(C)c1 | 13.5% | –
12 | CC1CC(=S)Nc2ccccc2N1Cc1ccccc1 (centres undefined) | – | 14.1 µM (active)
13 | Cc1ccc(CSc2nc3ccsc3c(=O)n2CCC(C)C)cc1 | 10.6% | –
14 | CCc1cccc(-n2nnc(-c3nsc(NC(=O)c4ccc(C)cc4)n3)c2C)c1 | 18.4% | –
15 | Cn1c(=O)c2sccc2n2c(CCC(=O)NCc3ccccc3Cl)nnc12 | -16.2% | –
16 | CC(C)C12CN3CC(C(C)C)(CN(C1)C3c1ccc(OCc3ccccc3)cc1)C2=O (centres undefined) | 15.9% | –
17 | O=C(Nc1c2c(nn1-c1ccc(F)cc1)CS(=O)C2)C12CC3CC(CC(C3)C1)C2 (centres undefined) | 11.8% | –
18 | CC(=O)Nc1cccc(NC(=O)CSc2cn(CC(=O)N3CCCC3)c3ccccc23)c1 | 17.1% | –
19 | Cc1ccc(C2C=C(c3ccc(Cl)cc3)Nc3nc(NC(=O)CCC(=O)O)nn32)cc1 (centres undefined) | 14.3% | –
20 | COc1ccccc1NC(=O)c1oc2ccccc2c1NC(=O)COc1ccccc1OC | 13.7% | –
21 | Cc1nnc(SCC(=O)Nc2cccc(N)c2)n1-c1ccccc1 | 7.19% | –
22 | Cc1cc(Cl)ccc1NC(=O)Cc1ccc(NC(=O)N2CCCCc3ccccc32)cc1 | 0% | –
23 | COc1cccc(N2CCN(S(=O)(=O)c3cc(Br)cc4c3N(C(=O)C3CC3)CC4)CC2)c1 | 21.5% | –
24 | Cc1ccc(S(=O)(=O)c2nc(-c3cccs3)oc2N2CCCCC2)cc1 | 12.1% | –
25 | O=C(Cn1c(=O)n(Cc2cccs2)c(=O)c2cccnc21)Nc1ccc(F)cc1 | -9.45% | –

Row | Compound | growth rescue (activation) | Potency
26 | CCOc1ccccc1C(=O)NC1(C(F)(F)F)C(=O)Nc2c1c(=O)[nH]c(=O)n2-c1ccc(F)cc1 (centres undefined) | 1.7% | –
27 | CCC(=O)N1CCc2cc(CNS(=O)(=O)c3ccc(Br)s3)ccc21 | – | 11.2 µM (active)
28 | CC(=O)c1cccc(NC(=O)c2nc(-c3ccccc3)n(-c3cccc(C)c3)n2)c1 | – | 22.4 µM (active)
29 | Cc1cc(C)nc(-n2ncc3c2CC(c2ccc(C(C)C)cc2)CC3=O)n1 (centres undefined) | – | 28.2 µM (active)
30 | Cc1ccc(-c2nnc(SCc3ccccc3C)o2)cc1 | 14.3% | –
31 | COc1ccc(-c2nc(SCC(=O)N3CCCCC3C)n[nH]2)cc1 (centres undefined) | 8.34% | –
32 | CCOC(=O)c1cc2occc2n1CC(=O)N1CCN(C(=O)c2ccco2)CC1 | -23.7% | –
33 | COc1ccccc1-c1noc(-c2ccc(NCc3ccccc3)c([N+](=O)[O-])c2)n1 | 12% | –
34 | O=C(CSc1n[nH]c(-c2ccccc2)n1)N1CCCCC1 | 18.7% | –
35 | Cc1cccc(C)c1NC(=O)CNC(=O)c1c(C)nn(-c2ccccc2)c1C | 21.2% | –
36 | Cc1nn(-c2ccccc2)c(Cl)c1C(=O)Nc1ccccc1 | – | 11.2 µM (active)
37 | Oc1c(C(c2ccccc2Cl)N2CCOCC2)sc2nc(-c3ccco3)nn12 (centres undefined) | 3.8% | –
38 | COc1ccc(NC(=O)C(c2ccncc2)n2c(=O)c(-c3cc4ccccc4[nH]3)nc3ccccc32)cc1 (centres undefined) | – | 17.8 µM (active)
39 | COc1ccc(S(=O)(=O)Nc2ccc(O)c(Sc3nc4ccccc4s3)c2)cc1 | – | 31.6 µM (active)
40 | CS(=O)(=O)c1ccc(-c2nnc(NC(=O)c3ccc4c(c3)OCCO4)o2)cc1 | 0% | –
41 | O=C1C=C(c2cccc(Cl)c2)C[C@@H](c2ccc(F)cc2)C1 | – | 22.4 µM (active)
42 | CCc1cnc2c(c1SCC(=O)N1CCC(C)CC1)c(=O)n(C)c(=O)n2C | 11.7% | –
43 | O=C(NC1CC(=O)N(c2ccc(F)cc2)C1)c1ccc(S(=O)(=O)N2CCCC2)cc1 (centres undefined) | 24.6% | –
44 | O=C(NCCc1ccccn1)c1ccc(COc2ccccc2)o1 | 17.8% | –
45 | O=C(Cn1c(-c2cccs2)cc2ccccc21)NCCc1ccc(Cl)cc1 | -24.1% | –
46 | CCOc1ccccc1NC(=O)Cn1c2ncccc2c(=O)n1-c1ccc(C)c(C)c1 | 0% | –
47 | O=C(COC(=O)CSc1nnc(-c2ccc(Cl)cc2)o1)Nc1cc(Cl)cc(Cl)c1 | 2.47% | –
48 | CCOc1ccc(CNC(=O)c2ccc3c(c2)nnn3C2CCCC2)cc1 | 21.2% | –
49 | Cc1c(Cl)cccc1NC(=O)C(=O)NCCc1csc2nc(-c3ccccc3F)nn12 | 29.8% | –
